PubChem BioAssay (EPA / NIEHS)
Records with an inconclusive call do not appear. Active and inactive are the calls of the source. How the source made its calls: active means hit-call score of the fitted dose curve at least 0.9, where 1 is the maximum; inconclusive means response in the unintended direction; inactive means score below 0.9.

Assays:
[1] = molecular target: Estrogen receptor (Homo sapiens) (UniProt P03372); assay: OT_ER_ERaERa_0480: Odyssey Thera (OT) 8-hour HEK293T Protein-Complementation Assay for Estrogen Receptor-alpha/-alpha Homodimer (AID 2283351);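 further: rise in fluorescence from reassembled reporter fragments on ERα LBD homodimer in nucleus or whole cell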
Summary of the method: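 Cells were treated for 8 hours, then imaged on a laser scanning plate cytometer. Complementation of reporter fragments fused to the human ERα ligand-binding domain (residues 310-547) in HEK293T gave fluorescence, and gain of signal over vehicle was fitted.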

[2] = molecular target: T1, Estrogen receptor (Homo sapiens) + Estrogen receptor beta (Homo sapiens) (UniProt P03372+Q92731); assay: OT_ER_ERaERb_0480: Odyssey Thera (OT) 8-hour HEK293T Protein-Complementation Assay for Estrogen Receptor-alpha/-beta Heterodimer (AID 2283352)
Summary of the method: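 HEK293T protein-fragment complementation assay of ER-alpha/ER-beta LBD heterodimerisation, read 8 h after dosing. Mean nuclear/cytoplasmic fluorescence intensity measured by laser scanning cytometry; gain of signal fitted relative to DMSO.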

[3] = molecular target: Androgen Receptor/SRC-1 Co-activator, AR (gene 367) (UniProt P10275); assay: OT_AR_ARSRC1_0960: Odyssey Thera (OT) 16-hour HEK293T Protein-Complementation Assay for Androgen Receptor/SRC-1 Co-activator (AID 2283353);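 further: actives raise the signal above DMSO so potency reflects increased AR and SRC-1 complex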
Summary of the method: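 Stable HEK293T line carries AR and SRC-1 each linked to a Venus fragment; chemicals are applied for 16 h, cells imaged at two wavelengths, and the 488 nm nucleus/cytoplasm ratio is taken as the signal, rising relative to DMSO.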

[4] = molecular target: Androgen Receptor/SRC-1 Co-activator, AR (gene 367) (UniProt P10275); assay: OT_AR_ARSRC1_0480: Odyssey Thera (OT) 8-hour HEK293T Protein-Complementation Assay for Androgen Receptor/SRC-1 Co-activator (AID 2283354);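 further: hits raise the complementation signal above DMSO so AC50 marks enhancers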
Summary of the method: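 After 8 h dosing, stably expressing HEK293T cells with split-Venus AR/SRC-1 fusions were imaged (488, 635nm). The 488nm N/C ratio per image gave the endpoint, analysed in the positive direction against DMSO.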

[5] = molecular target: T1, Estrogen receptor (Homo sapiens) + Estrogen receptor beta (Homo sapiens); assay: OT_ER_ERaERb_1440: Odyssey Thera (OT) 24-hour HEK293T Protein-Complementation Assay for Estrogen Receptor-alpha/-beta Homodimer (AID 2283356);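 further: heteromer of ER alpha and ER beta binding domains; hits raise reporter fluorescence and both agonists and antagonists give an increase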
Summary of the method: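 HEK293T stably expressing a PCA of ER alpha LBD (aa 310-547) and ER beta LBD (aa 263-489). After 24 h compound exposure, mean fluorescence intensity in nucleus (agonists) or nucleus and cytoplasm (antagonists) measured by laser scanning cytometry versus vehicle.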

[6] = molecular target: Estrogen receptor beta (Homo sapiens) (UniProt Q92731); assay: OT_ER_ERbERb_0480: Odyssey Thera (OT) 8-hour HEK293T Protein-Complementation Assay for Estrogen Receptor-beta/-beta Homodimer (AID 2283357);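 further: active means signal gain over DMSO baseline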
Summary of the method: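 Fluorescence gain from complemented reporter fragments on ER-beta LBD homodimer in HEK293T was quantified against DMSO controls after 8 h treatment, fixation in 4% formaldehyde and Draq5 staining.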

[7] = molecular target: Bile acid receptor (Homo sapiens) (UniProt Q96RI1); assay: NVS_NR_hFXR_Antagonist: NovaScreen (NVS) Nuclear Receptor Binding Assay for human Farnesoid X Receptor Antagonism (FXR) (AID 2283350)
Summary of the method: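 Antagonist-format time-resolved FRET binding assay with extracted human receptor protein, read 1 hour after compound addition. Compounds first screened at 25 uM in duplicate, then actives tested in concentration series, with loss of signal relative to DMSO.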

[8] = molecular target: human Peroxisome Proliferator-activated Receptor alpha (PPARa), PPARA (gene 5465) (UniProt Q07869); assay: NVS_NR_hPPARa: NovaScreen (NVS) Nuclear Receptor Binding Assay for human Peroxisome Proliferator-activated Receptor alpha (PPARa) (AID 2283359);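 further: activity means loss of TR-FRET signal versus DMSO baseline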
Summary of the method: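 One-hour incubation, cell-free extracted protein, TR-FRET binding readout; signal loss vs DMSO scored. Screen: 25 uM duplicates, confirmatory dose series for actives.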

[9] = molecular target: Retinoic acid receptor alpha (Homo sapiens) (UniProt P10276); assay: NVS_NR_hRAR_Antagonist: NovaScreen (NVS) Nuclear Receptor Binding Assay for human Retinoic Acid Alpha Receptor Antagonism (RAR) (AID 2283358)
Summary of the method: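 Chemicals were first tested in duplicate at 25 uM, then actives in concentration series, in a cell-free TR-FRET antagonist binding format. Measurements were taken 2 hours after dosing and loss of signal was evaluated against DMSO controls.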

human Peroxisome Proliferator-activated Receptor alpha (PPARa), PPARA (gene 5465), sequence (Q07869 whole entry, looked up): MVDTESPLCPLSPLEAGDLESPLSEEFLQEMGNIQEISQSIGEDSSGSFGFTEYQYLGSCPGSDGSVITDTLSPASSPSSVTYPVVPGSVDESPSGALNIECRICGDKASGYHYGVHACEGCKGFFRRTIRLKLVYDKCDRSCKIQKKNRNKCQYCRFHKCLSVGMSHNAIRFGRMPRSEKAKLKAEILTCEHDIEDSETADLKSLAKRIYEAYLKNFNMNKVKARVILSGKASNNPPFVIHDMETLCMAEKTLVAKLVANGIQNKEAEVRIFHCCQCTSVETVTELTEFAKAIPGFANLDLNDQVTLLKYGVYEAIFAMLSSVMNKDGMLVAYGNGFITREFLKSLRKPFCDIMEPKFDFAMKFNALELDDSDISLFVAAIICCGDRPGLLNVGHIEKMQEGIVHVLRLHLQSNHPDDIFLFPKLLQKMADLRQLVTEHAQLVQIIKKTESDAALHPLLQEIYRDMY
Androgen Receptor/SRC-1 Co-activator, AR (gene 367), sequence (P10275 whole entry, looked up, the tested form may be a part): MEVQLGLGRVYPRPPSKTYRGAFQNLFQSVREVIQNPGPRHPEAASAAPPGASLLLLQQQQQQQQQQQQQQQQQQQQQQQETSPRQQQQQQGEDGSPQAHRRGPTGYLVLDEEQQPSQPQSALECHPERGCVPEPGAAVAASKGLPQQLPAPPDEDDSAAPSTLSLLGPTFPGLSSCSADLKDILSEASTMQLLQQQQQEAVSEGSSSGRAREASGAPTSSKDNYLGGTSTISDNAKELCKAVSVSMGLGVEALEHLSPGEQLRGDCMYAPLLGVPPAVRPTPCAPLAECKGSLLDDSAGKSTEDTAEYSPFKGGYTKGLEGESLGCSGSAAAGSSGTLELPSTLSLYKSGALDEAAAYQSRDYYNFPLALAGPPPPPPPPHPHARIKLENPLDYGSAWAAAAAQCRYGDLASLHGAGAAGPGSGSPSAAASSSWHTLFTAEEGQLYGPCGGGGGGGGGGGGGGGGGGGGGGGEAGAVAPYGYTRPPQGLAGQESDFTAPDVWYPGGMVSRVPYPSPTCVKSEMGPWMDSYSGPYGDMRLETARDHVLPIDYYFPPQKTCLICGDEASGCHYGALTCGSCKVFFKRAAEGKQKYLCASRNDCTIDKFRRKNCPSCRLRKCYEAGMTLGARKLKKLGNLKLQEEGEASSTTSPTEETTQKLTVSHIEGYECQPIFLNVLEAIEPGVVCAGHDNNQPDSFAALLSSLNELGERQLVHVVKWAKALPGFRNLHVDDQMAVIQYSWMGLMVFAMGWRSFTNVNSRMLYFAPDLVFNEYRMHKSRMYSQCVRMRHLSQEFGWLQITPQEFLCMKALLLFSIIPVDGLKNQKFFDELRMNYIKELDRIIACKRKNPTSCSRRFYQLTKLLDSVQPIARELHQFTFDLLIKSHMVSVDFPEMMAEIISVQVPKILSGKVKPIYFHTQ
Estrogen receptor beta (Homo sapiens), sequence (Q92731 whole entry, looked up, the tested form may be a part): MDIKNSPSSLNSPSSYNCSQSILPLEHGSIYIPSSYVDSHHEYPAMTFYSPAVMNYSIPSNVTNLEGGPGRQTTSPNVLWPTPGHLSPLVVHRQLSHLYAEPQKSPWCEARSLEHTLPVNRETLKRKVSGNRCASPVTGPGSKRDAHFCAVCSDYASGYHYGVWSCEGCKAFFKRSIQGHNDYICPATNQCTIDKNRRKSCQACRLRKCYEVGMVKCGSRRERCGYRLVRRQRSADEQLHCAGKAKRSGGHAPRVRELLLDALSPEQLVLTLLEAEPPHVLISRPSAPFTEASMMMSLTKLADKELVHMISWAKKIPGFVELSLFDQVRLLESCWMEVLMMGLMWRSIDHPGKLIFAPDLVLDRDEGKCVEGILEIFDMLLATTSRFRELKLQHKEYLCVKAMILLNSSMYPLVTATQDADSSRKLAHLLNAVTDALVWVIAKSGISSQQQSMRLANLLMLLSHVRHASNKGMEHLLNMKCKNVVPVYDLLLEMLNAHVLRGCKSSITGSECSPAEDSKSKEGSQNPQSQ
T1 sequence (P03372 whole entry, looked up, the tested form may be a part): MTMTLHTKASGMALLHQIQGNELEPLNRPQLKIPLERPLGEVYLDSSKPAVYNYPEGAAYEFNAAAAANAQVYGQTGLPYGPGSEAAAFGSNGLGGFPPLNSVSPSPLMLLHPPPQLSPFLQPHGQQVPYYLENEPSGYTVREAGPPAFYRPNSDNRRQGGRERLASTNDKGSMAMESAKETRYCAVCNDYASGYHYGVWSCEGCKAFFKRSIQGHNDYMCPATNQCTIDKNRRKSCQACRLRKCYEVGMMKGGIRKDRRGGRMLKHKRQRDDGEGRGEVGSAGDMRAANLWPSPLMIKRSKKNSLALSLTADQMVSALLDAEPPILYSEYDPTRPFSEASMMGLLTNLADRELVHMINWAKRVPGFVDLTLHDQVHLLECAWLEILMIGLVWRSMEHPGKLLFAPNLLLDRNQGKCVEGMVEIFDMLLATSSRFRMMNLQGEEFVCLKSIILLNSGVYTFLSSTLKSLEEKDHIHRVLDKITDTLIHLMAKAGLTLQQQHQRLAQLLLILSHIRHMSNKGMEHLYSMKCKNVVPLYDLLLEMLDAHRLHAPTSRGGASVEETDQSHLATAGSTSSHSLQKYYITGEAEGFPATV
T1 sequence (Q92731 whole entry, looked up, the tested form may be a part): as the sequence (Q92731 whole entry, looked up, the tested form may be a part) above
Estrogen receptor (Homo sapiens), sequence (P03372 whole entry, looked up, the tested form may be a part): as the sequence (P03372 whole entry, looked up, the tested form may be a part) above
Retinoic acid receptor alpha (Homo sapiens), sequence (P10276 whole entry, looked up): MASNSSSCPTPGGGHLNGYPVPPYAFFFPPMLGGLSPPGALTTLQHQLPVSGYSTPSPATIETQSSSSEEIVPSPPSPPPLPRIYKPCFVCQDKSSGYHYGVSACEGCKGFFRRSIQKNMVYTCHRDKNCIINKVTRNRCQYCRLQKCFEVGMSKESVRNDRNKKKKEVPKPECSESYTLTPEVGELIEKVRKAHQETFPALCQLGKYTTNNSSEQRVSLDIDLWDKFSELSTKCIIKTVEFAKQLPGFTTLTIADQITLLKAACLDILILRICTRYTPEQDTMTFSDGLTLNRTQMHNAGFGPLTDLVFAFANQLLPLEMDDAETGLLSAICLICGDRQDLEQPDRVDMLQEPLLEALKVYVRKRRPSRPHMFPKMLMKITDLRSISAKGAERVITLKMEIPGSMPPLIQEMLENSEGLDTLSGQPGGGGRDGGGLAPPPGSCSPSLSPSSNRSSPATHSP
Bile acid receptor (Homo sapiens), sequence (Q96RI1 whole entry, looked up): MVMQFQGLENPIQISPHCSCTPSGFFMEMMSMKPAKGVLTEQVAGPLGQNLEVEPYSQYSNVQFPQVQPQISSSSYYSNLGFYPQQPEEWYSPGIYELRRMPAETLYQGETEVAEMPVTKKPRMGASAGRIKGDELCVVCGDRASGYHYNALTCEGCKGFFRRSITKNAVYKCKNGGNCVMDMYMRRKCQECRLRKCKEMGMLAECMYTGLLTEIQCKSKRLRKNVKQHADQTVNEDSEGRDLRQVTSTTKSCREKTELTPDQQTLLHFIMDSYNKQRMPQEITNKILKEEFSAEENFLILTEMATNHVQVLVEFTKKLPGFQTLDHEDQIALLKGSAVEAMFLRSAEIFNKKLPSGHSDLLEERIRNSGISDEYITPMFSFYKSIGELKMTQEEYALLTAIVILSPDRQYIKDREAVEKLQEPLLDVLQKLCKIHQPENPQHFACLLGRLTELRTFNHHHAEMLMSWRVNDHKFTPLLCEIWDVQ

SMILES: O=S1(=O)OC(c2cc(Br)c(O)c(Br)c2)(c2cc(Br)c(O)c(Br)c2)c2ccccc21
- outcome [1]: inactive
- AC50 [2]: 15.2 µM (active)
- outcome [3]: inactive
- outcome [4]: inactive
- outcome [5]: inactive
- AC50 [6]: 46.5 µM (active)

SMILES: O=C(O)C1(c2ccc3c(c2)OC[C@H](Cc2ccc(-c4ccccc4)cc2)[C@H]3O)CCCC1
- outcome [7]: inactive

SMILES: N#CCC#N
- outcome [1]: inactive
- outcome [2]: inactive
- outcome [3]: inactive
- outcome [4]: inactive
- outcome [5]: inactive
- outcome [6]: inactive
- outcome [8]: inactive

SMILES: CCOCn1c(-c2ccc(Cl)cc2)c(C#N)c(Br)c1C(F)(F)F
- outcome [1]: inactive
- AC50 [2]: 16.9 µM (active)
- AC50 [5]: 12.4 µM (active)
- AC50 [6]: 17.3 µM (active)

SMILES: O=C(NC(=O)c1c(F)cccc1F)Nc1cc(Cl)c(OC(F)(F)C(F)C(F)(F)F)cc1Cl (centres undefined)
- outcome [1]: inactive
- outcome [2]: inactive
- outcome [3]: inactive
- outcome [4]: inactive
- AC50 [5]: 50.2 µM (active)
- outcome [6]: inactive

SMILES: O=[N+]([O-])c1ccc(Cl)c([N+](=O)[O-])c1
- outcome [1]: inactive
- AC50 [3]: 9.86 µM (active)
- AC50 [4]: 15 µM (active)
- outcome [8]: inactive

SMILES: CCCSP(=S)(OCC)Oc1ccc(SC)cc1 (centres undefined)
- outcome [1]: inactive
- AC50 [2]: 22.7 µM (active)
- AC50 [5]: 24.1 µM (active)
- outcome [6]: inactive

SMILES: O=C(NC(=O)c1c(F)cccc1F)Nc1ccc(Cl)cc1
- outcome [1]: inactive
- outcome [2]: inactive
- outcome [5]: inactive

SMILES: N#CCCC(Br)(C#N)CBr (centres undefined)
- outcome [2]: inactive
- AC50 [5]: 11.8 µM (active)
- outcome [8]: inactive

SMILES: O=C(CCl)Nc1ccccc1
- outcome [1]: inactive
- AC50 [3]: 28.2 µM (active)
- AC50 [4]: 59.5 µM (active)
- outcome [5]: inactive

SMILES: C=CCN=C=S
- outcome [1]: inactive

SMILES: CC(C)N(C(=O)CCl)c1ccccc1
- outcome [1]: inactive
- outcome [2]: inactive
- AC50 [3]: 45.7 µM (active)
- outcome [4]: inactive
- outcome [5]: inactive
- outcome [6]: inactive

SMILES: N#Cc1cccnc1
- outcome [1]: inactive
- outcome [6]: inactive
- outcome [8]: inactive

SMILES: CCCCCCCCCCCCc1cccc(S(=O)(=O)O)c1
- AC50 [9]: 22.5 µM (active)

SMILES: Clc1cccc(Cl)c1Cl
- outcome [9]: inactive
